Here are results for eight compounds from PubChem BioAssay (NCATS).

Records with an inconclusive call do not appear. Activity calls are given as the source filed them. Unless noted, calls follow the shape of the dose curve; as a rule, active = well fitted curve in the direction sought with a large enough effect; inconclusive = small, poorly fitted or top-dose-only effect, or another doubt; inactive = no such curve, though single readings can be large; an effect the other way counts as inactive or inconclusive.

The nature of experiment [1]: Cell Proliferation Assay Versus the ED40515 IL2 Independent ATL cell lines (AID 1053194; calls by dose curve). To be noted: ED40515 IL2-independent ATL cells. In outline:
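CellTiter-Glo luminescence, read after 15 min at RT, gave viability of IL-2-free ED40515 cells (1000/well, RPMI plus 5% FBS) following 48 h drug exposure at 37C. Control wells held DMSO or 9.2 uM bortezomib.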

Experiment [2] can be described thus: High-throughput drug toxicity screening in the BPDCN cell line Gen2.2 (AID 1224824; call rule not given here;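 also: cells exposed to compounds for 48 h before reading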). To be noted: Gen2.2 BPDCN cells; at 45.8 µM (top of the series) unless noted. In outline:
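Gen2.2, 500 cells/well, phenol red-free RPMI/10% FBS/Pen-Strep; 48 h cpd, 37 °C/5% CO2; CTG lum, 15 min RT. Norm: DMSO = 100%, bortezomib 9.2 uM final = 0%.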

A short description of experiment [3]: High-throughput drug toxicity screening in the BPDCN cell line Cal-1 (AID 1224825; call rule not given here). To be noted: Cal-1 BPDCN cell viability, qHTS; at 45.8 µM (top of the series) unless noted. In outline:
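Percent activity derived from CellTiter-Glo luminescence, scaling DMSO to 100% and 9.2 uM final bortezomib to 0%. BPDCN Cal-1 cells (500/well, RPMI plus 10% FBS) incubated with compounds 48 hours at 37C before reading.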

Experiment [4] in a line: qHTS assay for measurement of the activity of small molecule inhibitors on Zika virus induced Caspase-3 activity in human iPSC derived neural progenitor cells (hNPCs) (AID 1224857). Also: nearly all actives have a fitted effect of over 65% in size. Also: potency is read from the fitted curve at half-maximal effect. The following applies: hNPCs ZIKV-induced caspase-3/7, Caspase-Glo luminescence, 6 h; series mostly up to 45.7 µM. In outline: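 Pretreat hNPCs with compound 1 h; infect ZIKV 2 FFU/cell; 6 h 37 C, 5% CO2; Caspase-Glo 3/7, 30 min RT; luminescence; normalize to no-virus and virus-only wells.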

Experiment [5] in a line: qHTS assay for measurement of the activity of small molecule inhibitors on Zika virus induced Caspase-3 activity in human astrocytoma cells (AID 1224859).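 Also: plate controls were ZIKV-infected untreated cells for no effect and uninfected cells for full effect.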 To be noted: SNB-19 ZIKV-induced caspase-3/7, luminescence, 6 h; series mostly up to 45.7 µM. In outline:
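Human SNB-19 astrocytoma cells in RPMI 1640 with 10% FBS receive compound one hour ahead of Zika virus at 2 FFU/cell. After 6 h infection, caspase-3/7 activity is detected by Caspase-Glo luminescence.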

The nature of experiment [6]: qHTS Screen of the MIPE 4.0 Collection Against Ewings Sarcoma (RDES) (AID 1259252). Also: nearly all actives have a fitted effect of over 35% in size. Also: potency is read from the fitted curve at half-maximal effect. To be noted: RD-ES Ewing sarcoma viability, CellTiter-Glo, 48 h; series mostly up to 45.8 µM. The gist of the method: (§1)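 Cells plated in serum-containing RPMI (5% FBS) and treated with compound dilutions for 48 h. Readout luminescent viability; normalization relied on vehicle (no inhibition) and media-only columns (full inhibition).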
(In general: Quantitative high-throughput screening tests each substance at several concentrations.)

Experiment [7] in a line: qHTS Screen of the MIPE 4.0 Collection Against Ewings Sarcoma (TC71) (AID 1259253). Also: potency is read from the fitted curve at half-maximal effect; nearly all actives have a fitted effect of over 40% in size. To be noted: TC71 Ewing sarcoma viability, CellTiter-Glo, 48 h; series mostly up to 45.8 µM. In outline: as §1
Experiment [8] can be described thus: qHTS Screen of the MIPE 4.0 Collection Against Ewings Sarcoma (TC32) (AID 1259256). Also: nearly all actives have a fitted effect of over 45% in size. Also: potency is read from the fitted curve at half-maximal effect. To be noted: TC32 Ewing sarcoma viability, CellTiter-Glo, 48 h; series mostly up to 45.8 µM. In outline: as §1
Experiment [9] can be described thus: Identifying Small Molecule Inhibitors of Pancreatic Cancer Stem Cells (SN12C, Adherent) (AID 1259358).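 Also: cell survival measured after 48 h of compound exposure.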 Also: potency is read from the fitted curve at half-maximal effect. To be noted: viability/growth inhibition; series mostly up to 46.1 µM. In outline:
(§2)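 Pre-formed 14-day tumor spheroids or adherent cells dosed and incubated 48 h, 37C, 5% CO2. Viability assessed by CellTiter-Glo.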

Experiment [10] is described as follows: Identifying Small Molecule Inhibitors of Pancreatic Cancer Stem Cells (SN12C, Spheroid) (AID 1259360). Also: potency is read from the fitted curve at half-maximal effect.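 As to viability (% of control): 100% = DMSO-treated cells and 0% = wells without cells.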 To be noted: Potency: SN12C spheroid viability; series mostly up to 46.1 µM. The gist of the method:
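Spheroids grown 14 days in stem cell media on hydrogel-coated nonadherent plates; 2D lines seeded directly. Compounds added after 4 h attachment, 48 h at 37C, 5% CO2; CellTiter-Glo luminescence normalized to DMSO (no inhibition) and no-cell wells (full inhibition).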

A short description of experiment [11]: Identifying Small Molecule Inhibitors of Pancreatic Cancer Stem Cells (A278, Adherent) (AID 1259361). Also: nearly all actives have a fitted effect of over 35% in size.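 As to viability (% of control): 100% = DMSO-treated cells and 0% = cell-free media-only wells.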 To be noted: series mostly up to 46.1 µM. The gist of the method:
as §2

Experiment [12] in a line: P-glycoprotein substrates identified in KB-8-5-11 adenocarcinoma cell line, qHTS therapeutic library screen (AID 1346987). Also: nearly all actives have a fitted effect of over 65% in size. Also: potency is read from the fitted curve at half-maximal effect. The following applies: KB-8-5-11 (P-gp overexpressing) viability, CellTiter-Glo, 72 h; series mostly up to 44.5 µM. In outline:
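Compounds are pinned in dose-response onto KB-8-5-11 cells (500 cells/well, colchicine-free medium) and left 72 h at 37 degree C. CellTiter-Glo luminescence then yields AC50 values.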

Experiment [13] can be described thus: Natriuretic polypeptide receptor (hNpr1) antagonism - Pilot counterscreen GloSensor control cell line (AID 1347045; calls by dose curve; also: % is scaled to controls: 0 for no effect and ±100 for the full control effect). The following applies: HEK293 cGMP GloSensor cells, SNP-stimulated luminescence, 20 min; series mostly up to 38.3 µM. In outline:
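Control counterscreen: luciferase cGMP-biosensor HEK293 cells (no Npr1) received compound for 30 min at room temperature after GloSensor substrate loading. Luminescence was measured before and 20 min after soluble guanylyl cyclase activation by 50 uM nitroprusside.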
(In general: Counterscreens check selectivity or assay interference.)

The nature of experiment [14]: qHTS Screen of the MIPE 4.0 Collection Against Ewings Sarcoma (EW8) (AID 1259255). Also: nearly all actives have a fitted effect of over 35% in size. Also: potency is read from the fitted curve at half-maximal effect.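 As to viability: 100% = DMSO-treated cells and 0% = medium-only wells without cells.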 To be noted: EW8 Ewing sarcoma viability, CellTiter-Glo, 48 h; series mostly up to 45.8 µM. In outline:
as §1

Experiment [15] in a line: Identifying Small Molecule Inhibitors of Pancreatic Cancer Stem Cells (Panc1, Adherent) (AID 1259362). Also: potency is read from the fitted curve at half-maximal effect.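 As to viability, % of control: compound exposure lasted 48 h before the viability read; plate controls were DMSO-treated cells for no effect and cell-free media wells for full effect.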 To be noted: Potency: viability; series mostly up to 46.1 µM. The gist of the method:
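Cytotoxicity read by CellTiter-Glo luminescence after 48 h compound exposure at 37C; percent activity scaled between DMSO-treated cells and cell-free wells. Spheroid formats used cells pre-formed 14 days in stem cell media on hydrogel.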

Experiment [16] can be described thus: Cell Proliferation Assay Versus the ED40515 IL2 Dependent ATL cell lines (AID 1053195; calls by dose curve). The following applies: ED40515 IL2-dependent ATL cells. In outline:
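CellTiter-Glo luminescence (15 min, RT) measured viability after 48 hours at 37C; cells were ED40515 +IL2, 1000/well, in phenol red-free RPMI with 5% FBS. Controls: DMSO and 9.2 uM bortezomib.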

Experiment [17] in a line: qHTS assay to identify small molecule inhibitors of chordoma cells - UCH-1 (AID 1259355). Also: % is scaled to controls: 0 for no effect and ±100 for the full control effect; nearly all actives have a fitted effect of over 55% in size. To be noted: UCH-1 chordoma viability, CellTiter-Glo, 48 h, combination, with auranofin plus four topoisomerase inhibitors; series mostly up to 46.1 µM. The gist of the method:
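800 cells/well, overnight attach; compounds pinned at 15 concs, then auranofin/camptothecin/doxorubicin/rubitecan/topotecan combo added; 48hr 37 C, 5% CO2; CellTiter-Glo, 30min RT, luminescence.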

Turning to `CC(C)C[C@H](NC(=O)[C@@H](O)[C@H](N)Cc1ccccc1)C(=O)O`, the Potency in experiment [1] is 6.62 µM (active); in experiment [6], 23.5 µM (active); in experiment [7], 26.4 µM (active); in [8] it was 23.5 µM (active); in experiment [12], 23.5 µM (active). Moreover, the cell viability, % of control (lower = more cytotoxic) in experiment [2] amounted to 103%. In experiment [3], this compound displayed a viability (% of control) of 38.3%. Moreover, the Potency entry in experiment [4], in [5], in experiment [9] and in experiment [10] was “inactive” in each case. Moreover, the IC50 (viability decrease) result in experiment [11] was “inactive”. Also, the compound was classed as inactive in [13].

On to `O=C(c1cc(Cc2n[nH]c(=O)c3ccccc23)ccc1F)N1CCN(C(=O)C2CC2)CC1`, for which the Potency in [1] is 16.6 µM (active); in experiment [6], 8.33 µM (active); in experiment [8], 3.72 µM (active); in experiment [10] it was 18.7 µM (active). Besides, the cell viability, % of control (lower = more cytotoxic) in experiment [2] was 71.5%. In [3], this compound displayed a viability (% of control) of 45.4%. Besides, the Potency entry in experiment [4], in [5] and in experiment [12] was “inactive” each time.

With `COCCNCCCn1c(C(=O)CF)c(-c2ccc(C)cc2)c2c(N)ncnc21`, the Potency was 9.35 µM (active) in experiment [1] and 16.6 µM (active) in experiment [7]. Besides, the cell viability, % of control (lower = more cytotoxic) in experiment [2] worked out at 77.9%. In experiment [3], this compound had a viability (% of control) of 85.7%. Moreover, the Potency result in [4], in [14], in [9] and in [12] was “inactive” each time. For the same compound, the IC50 (viability decrease) in experiment [11] was 18.7 µM (active).

Regarding `COc1ccc(CCN2CCN(CCCc3ccccc3)CC2)cc1OC`, the Potency in experiment [1] was 7.43 µM (active); in [10], 13.2 µM (active). In addition, the cell viability, % of control (lower = more cytotoxic) in experiment [2] was found to be 340%. The compound further showed a viability (% of control) in [3] of 64.5%. Besides, the Potency result in experiment [4], in experiment [5], in [6], in [8], in [15] and in experiment [12] was “inactive” each time.

For the compound `CCOc1ccn(-c2ccc(F)cc2)c(=O)c1C(=O)Nc1ccc(Oc2ccnc(N)c2Cl)c(F)c1`, the Potency in experiment [1] was 23.5 µM (active); in experiment [6] it was 23.5 µM (active); in experiment [8], 23.5 µM (active); in experiment [9], 18.7 µM (active); in experiment [15], 6.62 µM (active); in [12], 14.8 µM (active). In experiment [3], this compound had a viability (% of control) of 23.7%. Also, the Potency result in experiment [4] and in experiment [5] was “inactive” in each case.

With `Cc1c(CCOc2ccc(C(=O)O)cc2)c2cc(Cl)ccc2n1C(c1ccccc1)c1ccccc1`, the Potency is 23.5 µM (active) in experiment [16]; 18.7 µM (active) in [6]; 16.6 µM (active) in experiment [7]; 14.8 µM (active) in experiment [14]; 10.5 µM (active) in experiment [8]. The cell viability, % of control (lower = more cytotoxic) in experiment [2] worked out at 222%. This compound displayed a viability (% of control) in experiment [3] of 96.5%. Besides, the Potency entry in [4], in [5], in [9], in experiment [10] and in experiment [12] was “inactive” in each case. Also, in experiment [11], the IC50 (viability decrease) entry is “inactive”.

For the compound `Cc1csc(NC(=O)c2sc3nc4c(c(C(F)(F)F)c3c2N)CCC4)n1`, the Potency in experiment [16] is 18.7 µM (active); in [4] it was 23.5 µM (active); in experiment [6], 1.48 µM (active); in experiment [7], 4.18 µM (active); in experiment [14] it was 13.2 µM (active); in [8], 6.62 µM (active). Moreover, in experiment [2], the cell viability, % of control (lower = more cytotoxic) came out at 36.4%. The compound further registered a viability (% of control) in experiment [3] of 93.3%. The Potency entry in [5], in experiment [9], in experiment [10], in experiment [15] and in [12] was “inactive” throughout. In addition, the IC50 (viability decrease) entry in [11] was “inactive”.

As for `CCc1ccc(CCOc2ccc(CC3SC(=O)NC3=O)cc2)nc1` (stereo not given), the Potency in experiment [16] is 16.6 µM (active); in experiment [6], 0.0148 µM (active); in experiment [7], 0.296 µM (active). In addition, in experiment [2], the cell viability, % of control (lower = more cytotoxic) was 142%. The same compound came in with a viability (% of control) in [3] of 100%. Also, the Potency entry in experiment [4], in experiment [5], in experiment [14], in experiment [8], in experiment [17] and in experiment [9] was “inactive” each time. The Potency result in experiment [10] and in experiment [12] was “inactive” each time.
